In PubChem BioAssay AID2314 (National Center for Advancing Translational Sciences (NCATS), 2010):
Out of some 300,000 compounds screened, about 37,000 (12%) were called active. Cut-off read from the data, not from the text of the source: active = max response mostly above about 13% (no sharp cut-off); inactive = mostly below about 14%. The full list was thinned out, with actives kept by preference.

experiment: Cycloheximide Counterscreen for Small Molecule Inhibitors of Shiga Toxin; details: cell reporter, cycloheximide protein synthesis inhibition counterscreen; active compounds read high; note: read at 38.3 µM for the half of the compounds with a filed dose; 0% is about no effect

| Compound | max response |
| --- | --- |
| COc1ccc2cc(CCl)c(Cl)nc2c1 | 27% (active) |
| CC(=O)Nc1ccc(-c2csc(NC=C3C(=O)OC(C)(C)OC3=O)n2)cc1 | 19.8% (inactive) |
| COc1ccc(-c2nn(C)c(=O)c3ccccc23)cc1CNC(=O)C1CCCCC1 | -2.76% (inactive) |
| COc1ccc(OC)c(/C=C/C(=O)OCC(=O)Nc2ccc3c(c2)OCCO3)c1 | 4.24% (inactive) |
| COc1cc(SC)ccc1C(=O)Nc1cc(C)ccn1 | 40.1% (active) |
| Cc1ccc2[nH]c(=O)c(CN3CCCCC3)c(-c3ccccc3)c2c1 | -4.55% (inactive) |
| CCc1ccc(NC(=O)N2CCc3ccccc3C2)cc1 | 49.7% (active) |
| O=C(Nc1ccccc1)OCc1cn(-c2ccc(Cl)cc2)nn1 | -3.74% (inactive) |
| CCCCCc1c(C)nc(N2CCN(Cc3ccc4c(c3)OCO4)CC2)[nH]c1=O | -0.993% (inactive) |
| CCN(CC)CCNCC(=O)Nc1ccc(Oc2ccccc2)cc1 | -2.52% (inactive) |
| Cn1cccc1/C=N/NC(=O)CNc1cccc2ccccc12 | 4.6% (inactive) |
| Cc1c(Cl)cccc1NC(=O)NCc1ccc(C)n1C | -4% (inactive) |
| Cc1ccnc(NC(=O)c2ccoc2C)c1 | 35.7% (active) |
| CN(C)CCCN=Cc1c(O)n(Cc2ccco2)c(=O)[nH]c1=O | 8% (inactive) |
| COc1cccc2sc(Nc3nc(C)c(C(C)=O)s3)nc12 | 16.2% (active) |
| CCCCC(=O)Nc1c2c(nn1-c1ccc([N+](=O)[O-])cc1)CS(=O)(=O)C2 | -4.82% (inactive) |
| Oc1cccc(/C=N/Nc2ccc(Cl)nn2)c1O | 43.2% (active) |
| O=C(CCl)Nc1cccc(CP(=O)(c2ccccc2)c2ccccc2)c1 | -1.7% (inactive) |
| C=CCC1=C/C(=C\c2c(N)n3nc(CC(=O)N4CCOCC4)sc3nc2=O)C=C(OC)C1=O | 0.431% (inactive) |
| CCCCC(=O)Nc1ccc2c(c1)OCCO2 | 36.8% (active) |
| O=C(NCCN1CCOCC1)Nc1cccc(Cl)c1 | 20.1% (inactive) |
| COc1ccccc1CC(=O)Nc1ccc(F)cc1F | -2.45% (inactive) |
| COC(=O)c1cc(-c2cccs2)nc2ccccc12 | -2.85% (inactive) |
| O=c1c2ccccc2nnn1CSc1nnnn1-c1ccccc1 | 67.5% (active) |

| Compound | max response |
| --- | --- |
| Cn1c(N2CCOCC2)c(C=O)c2ccccc21 | -2.7% (inactive) |
| O=C(NCCCN1CCOCC1)c1cc(-c2ccc(Cl)cc2)on1 | -2.13% (inactive) |
| N#C/C(=C/c1ccc(N2CCCCC2)o1)C(=O)NCCc1c[nH]c2ccccc12 | -3.38% (inactive) |
| CCCCCC(=O)Nc1ccc(S(=O)(=O)Nc2ccc(Cl)nn2)cc1 | 5.65% (inactive) |
| O=C(CSc1nc2ccc([N+](=O)[O-])cc2[nH]1)c1ccc(Cl)cc1 | 3.9% (inactive) |
| Cc1nn2c(=O)cc(COC(=O)c3ccc(NC(=O)C(C)(C)C)cc3)nc2s1 | -6.18% (inactive) |
| O=C(Nc1ccccc1F)c1cc(S(=O)(=O)N2CCCCC2)cs1 | 13.9% (active) |
| COc1ccc(S(=O)(=O)N2CN(CCc3ccc(OC)c(OC)c3)c3nc4ccccc4nc32)cc1 | -0.593% (inactive) |
| COc1ccc(OCc2cccc(C(=O)N3CCCC3)c2)cc1 | 59.3% (active) |
| O=C1C=CC(=O)N1c1ccc(N2CCCCC2)cc1 | 8% (inactive) |
| Cc1cc(S(=O)(=O)N2CCOCC2)ccc1OCC(=O)Nc1cccc(C(F)(F)F)c1 | -3.96% (inactive) |
| CCCNC(=S)N1CCC(NC(=O)c2ccc(OC)cc2)CC1 | -1.83% (inactive) |
| OC(COCCC12CC3CC(CC(C3)C1)C2)CN1CCCCC1 (stereo not given) | -4.31% (inactive) |
| COc1ccc(/C=C/c2c(-c3cccc(C)c3)oc3ccc(-c4ccc5c(c4)OCO5)cc23)cc1 | -3.1% (inactive) |
| COc1ccccc1CNS(=O)(=O)c1ccc(C)cc1 | 7.14% (inactive) |
| COc1ccc(Oc2c(Cl)cnn(-c3ccccc3)c2=O)cc1 | -1.92% (inactive) |
| CCCn1nnnc1NC(=O)COc1ccc(Cl)cc1C | 14.6% (inactive) |
| CCOc1ccc(C(O)Cc2nc3ccccc3n2C)cc1 (stereo not given) | 22.1% (active) |
| O=C(COc1ccccc1)Nc1ccc(C(=O)N2CCCC2)cc1 | 37.5% (inactive) |
| COc1cc(/C=C2\CCCc3c2nc2ccccc2c3C(=O)O)cc(Cl)c1O | 4.53% (inactive) |
| CCOC(=O)NNc1cc(C(F)(F)F)ccn1 | -0.89% (inactive) |
| Cc1c(C2=CCN(S(=O)(=O)c3ccc(Cl)cc3)CC2)c2ccccc2n1C | -3.88% (inactive) |
| Cc1nn(C(C)C(=O)N2CCOCC2)c(=O)c2nn(-c3ccccc3)c(C)c12 (stereo not given) | -8.4% (inactive) |
| COCCNC(=S)N/N=C/c1c(C)[nH]c2ccccc12 | 8.43% (inactive) |

| Compound | max response |
| --- | --- |
| CCCC(=O)Nc1nnc(-c2ccccc2)o1 | -3.55% (inactive) |
| COc1cccc(NC(=O)C/C(C)=N/NC(=O)C2CCCCC2)c1 | 1.09% (inactive) |
| COc1ccc(C(=O)Nc2ccc(-n3nncc3C(C)(C)C)cc2)cc1 | 48% (active) |
| Fc1ccccc1COc1ccccc1CNCc1ccncc1 | -2.19% (inactive) |
| Cc1nnc(SCc2cccc(Cl)c2)n(N)c1=O | 8.39% (inactive) |
| Cc1n[nH]c(C)c1S(=O)(=O)N1CCCC(C(=O)Nc2ccc(Br)cc2)C1 (stereo not given) | -4.38% (inactive) |
| COc1ccc(NCCc2ccccn2)cc1 | 30.6% (active) |
| COc1ccccc1/C=C/C(=O)NC(=S)N1CCOCC1 | 47.7% (active) |
| CC(C)(C)C(=O)CN1C2=NCCN2c2ccccc21 | -2.32% (inactive) |
| C/C(=N\NC(=O)c1ccoc1C)c1ccccc1O | 18.7% (active) |
| Cc1c([N+](=O)[O-])c(N)nn1C | -1.77% (inactive) |
| CC(C)(C)c1nnc(NC(=O)C2c3ccccc3Oc3ccccc32)s1 | -2.51% (inactive) |
| Cc1cc(/C=N/Nc2ccc([N+](=O)[O-])cn2)c(C)n1-c1cccc(C(=O)O)c1 | 27.7% (active) |
| CCOC(=O)C1=C(CN2CCc3ccccc32)NC(=O)NC1c1ccc(Cl)cc1 (stereo not given) | 15.3% (inactive) |
| O=C(N/N=C/c1ccccn1)c1cccc(NC(=O)c2ccc(Cl)cc2)c1 | 13% (inactive) |
| O=C(C1CC(=O)N(C2CCCCC2)C1)N1CCN(c2ccccc2)CC1 (stereo not given) | -1.46% (inactive) |
| COc1ccc(-n2c(SC)nc(O)cc2=O)cc1 | -4.06% (inactive) |
| CC(C)N1CCc2c(sc(NC(=O)Cc3ccccc3)c2C#N)C1 | 1.8% (inactive) |
| Cc1ccc(NC(=O)NC(=O)CSc2nnc(-c3ccc(OC(F)F)cc3)n2N)c(C)c1 | 11.8% (inactive) |
| CCNCCC(=O)N1c2ccccc2Sc2ccc(NC(=O)OCC)cc21 | -6.47% (inactive) |
| O=C(CN1CCN(CC(=O)Nc2ccc3c(c2)OCO3)CC1)Nc1ccc(F)cc1 | -2.15% (inactive) |
| O=C(Nc1ccc(N2CCOCC2)c(Cl)c1)c1ccc(S(=O)(=O)N2CCOCC2)cc1 | 5.48% (inactive) |
| O=C(O)c1ccc(Cn2c(=S)[nH]c3cc(Cl)ccc3c2=O)cc1 | -2.92% (inactive) |
| Cc1ccc(CN2CCC(N3CCC(C(=O)NCC4CCCO4)CC3)CC2)o1 (stereo not given) | 4.92% (inactive) |

| Compound | max response |
| --- | --- |
| COc1ccc(NC(=O)Cn2ncn3c(cc4ccccc43)c2=O)c(OC)c1OC | 12.5% (inactive) |
| COc1cc(OC)c2c(c1C(CCN1CCCCC1)c1ccc(N(C)C)cc1)OC(=O)CC2c1ccc(N(C)C)cc1 (stereo not given) | -4.1% (inactive) |
| COC(=O)c1c(NC(=O)COc2ccc(Cl)cc2Cl)sc2c1CC(C)(C)NC2(C)C | 0.749% (inactive) |
| CCCCc1nc2cc(C(=O)N3CCCCC3CCO)ccc2o1 (stereo not given) | 45.9% (active) |
| CC(C)C(OC(=O)c1cccs1)C(=O)NC1CCCCC1 (stereo not given) | -1.99% (inactive) |
| CN(C)S(=O)(=O)c1cccc(C(=O)OCC(=O)N2CCCC2=O)c1 | -2.94% (inactive) |
| NC(=O)Cc1ccc2c(c1)[nH]c1ccccc12 | 4.3% (inactive) |
| Cc1ccc(-c2ccc(=O)n(Cc3ccc(F)cc3Cl)n2)cc1 | 7.94% (inactive) |
| Cc1c(Cl)cccc1NC(=O)NCCCN1CCCC1=O | -0.801% (inactive) |
| CNC(=S)N/N=C/c1cn(Cc2ccc(C)cc2)c2ccccc12 | 3.75% (inactive) |
| Nc1c(Cl)cc(-c2csc(N3CCCC3c3nc4cc(Cl)c(Cl)cc4n3CCOCCO)n2)cc1Cl (stereo not given) | 2.13% (inactive) |
| COC(=O)c1ccc(NC(=O)c2ccccc2NS(=O)(=O)c2ccccc2)cc1 | 7.47% (inactive) |
| CCc1ccccc1N(CC(=O)NCC1CCCO1)C(=O)CCC(=O)Nc1nccs1 (stereo not given) | -4.73% (inactive) |
| CC(=O)c1cccc(NC(=O)C2CCCN(S(=O)(=O)c3cccc4nonc34)C2)c1 (stereo not given) | -1.65% (inactive) |
| O=S(=O)(Nc1nccs1)c1ccc2c(c1)OCCO2 | 13.4% (inactive) |
| C/C(=N\NC(=O)CC(C)C)c1c(C(F)(F)F)[nH]n(-c2nc3ccccc3s2)c1=O | 35.6% (active) |
| O=C(NCc1ccc(F)cc1)C1CCN(C(=O)Nc2ccc(F)cc2)CC1 | -0.971% (inactive) |
| C[C@@H]1CC[C@@]2(OC1)O[C@H]1C[C@H]3[C@@H]4CC=C5C[C@@H](O)[C@H](O)C[C@]5(C)C4CC[C@]3(C)[C@H]1[C@@H]2C (stereo not given in full) | -6.07% (inactive) |
| CCOc1ccc(-n2c(SCC(N)=O)nnc2-c2ccco2)cc1 | -1.88% (inactive) |
| COCCN1C(=O)C(=O)/C(=C(/O)c2ccc(S(=O)(=O)N3CCOCC3)cc2)C1c1ccc(O)c(OC)c1 (stereo not given) | -5.59% (inactive) |
| Cc1ccc(-c2csc(NNC(=O)c3ccccc3)n2)cc1 | -2.93% (inactive) |
| CC(C)(C)c1ccc(/C=C/C(=O)Nc2ncccn2)cc1 | 65.3% (active) |
| O=C(CN1C(=O)c2cccnc2Oc2ccc(Cl)cc21)Nc1ccc(F)cc1 | -3.07% (inactive) |
